Compounds without any hit were thinned out: in the full panel of roughly 83,000, 20% have a hit.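 How to read the values: 0–100, growth inhibition (40 = 60% inhibited); 0, no net growth; -100 to 0, cell death (-40 = 40% of starting cells died; -100 = all dead).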 A number with no mark means an inactive call. Calls of active or inactive are those of the source.

This assay concerns HCT-116 colon. The assay can be described thus: NCI-60 one-dose screen, 48 h (100 = growth as untreated, 0 = no growth, -100 = all killed). Conditions: 10 µM. The procedure: Growth inhibition of the HCT-116 human tumor cell line is measured as a screen for anti-cancer activity. Cells are grown in 96 well plates and exposed to the test compound for 48 hours. Compounds are tested at a single concentration, which is 10^-5 M for most compounds. The reported endpoint is percent growth (GI% or GIPRCNT), where numbers from 0 - 100% represent growth inhibition, and numbers from -100% - 0 represent cell death. For example, a value of 40 represents 60% growth inhibition. A value of 0 means no net growth occurred over the course of the experiment. A value of -40 indicates 40% of cells at the beginning of the experiment died by the end of the experiment. A value of -100 means all cells are dead at the end of the experiment.
NCI-60 Human Tumor Cell Lines Screen was performed using the standard one-dose NCI protocol, which is described in more detail at https://dtp.cancer.gov/discovery_development/nci-60/default.htm.
Compounds with GIPRCNT values below 10 were considered active. Activity score was based on GIPRCNT using the following formula: […]
Score is 0 for GIPRCNT values of 100 or above, 50 for GIPRCNT values of 0, and 100 for GIPRCNT values of -100.
Turning to `C[C@H]1[C@H](OC(=O)CCC(=O)N(CCCc2cn(-c3ccc(C#N)cc3)nn2)CCNc2ccnc3cc(Cl)ccc23)O[C@@H]2OC3(C)CC[C@H]4[C@H](C)CC[C@@H]1[C@@]24OO3`, the growth is 21.9%.
Under `CCOP(=O)(CC(F)(F)C(F)(F)F)OCC` stands -70.7% (active); under `CC(=C\C(=O)Oc1ccc2c3c1OC1C(O)CCC4(O)C(C2)N(CC2CCC2)CCC314)/C=C1\CCCc2ccccc21` (stereo not given), 28.6%.
Under `COC(=O)C[C@](O)(CCC(C)C)C(=O)O[C@H]1C(OC)=C[C@@]23CCCN2CCc2cc4c(cc2[C@@H]13)OCO4` stands -20.4% (active); under `O=C(/C=C/c1ccco1)c1nc2ccccc2n1Cc1ccc(F)cc1`, 59.3%.
Under `CC(C)C[C@H](NC(=O)CNC(=O)C[C@H]1O[C@@H]2OC3(C)CC[C@H]4[C@H](C)CC[C@@H]([C@H]1C)[C@@]24OO3)B(O)O` stands -72.3% (active); under `C#CC[Se]C(=O)c1ccc2n[se]nc2c1`, -27.1% (active); under `COC(=O)c1ccc(-n2cc(CCCN(CCNc3ccnc4cc(Cl)ccc34)C(=O)CCC(=O)O[C@@H]3O[C@@H]4OC5(C)CC[C@H]6[C@H](C)CC[C@@H]([C@H]3C)[C@@]46OO5)nn2)cc1`, 26%.
On to `Cc1ccc2[nH]c(=S)n(-c3ccc(F)cc3)c(=O)c2c1`, for which the growth was 96.3%.
Under `C=CCN=C([Se])NC(=O)c1ccc2c(c1)OCO2` stands 43.6%; under `C#CC[Se]C(=O)c1ccc(C(=O)[Se]CC#C)s1`, 14%; under `O=C(NCCCCC(c1ccc(F)cc1)c1ccc(F)cc1)Nc1ccc([N+](=O)[O-])c(C(F)(F)F)c1`, -58.2% (active).
Under `N#C[Se]CC(=O)Nc1cccc(C(F)(F)F)c1` stands -66.8% (active).
Under `COCCOCCOCCOc1ccc(-n2cc(-c3ccc(O[C@H]4O[C@@H]5OC6(C)CC[C@H]7[C@H](C)CC[C@@H]([C@H]4C)[C@@]57OO6)cc3)nn2)cc1` stands 37.3%; under `C=CC[Se]C(=O)c1ccc(C(=O)[Se]CC=C)s1`, -77.9% (active); under `CN(C)CCc1cn(C2CCC2)c2cccc(O)c12`, 31.6%.
Regarding `CC1=C(COCCOC(=O)c2ccc(S(=O)(=O)F)cc2)C2=C(C)C3(CC3)[C@@](C)(O)C(=O)C2=C1`, the growth was 6.93% (active).
Under `CC1=C(C=O)C2=C(C)C3(CC3)[C@@](C)(O)C(=O)C2=C1` stands -34.7% (active); under `CC[C@]12C=CCN3CC[C@@]4(c5ccc(OC)cc5N(C)[C@H]4[C@@](O)(C(=O)OC)[C@@H]1OC(=O)CCC[P+](c1ccc(C)cc1)(c1ccc(C)cc1)c1ccc(C)cc1)[C@@H]32`, -93.4% (active).
`C[C@H]1[C@H](OC(=O)CCC(=O)Nc2cnccn2)O[C@@H]2OC3(C)CC[C@H]4[C@H](C)CC[C@@H]1[C@@]24OO3`: the growth was 14.6%.
The value for `CC[C@]12C=CCN3CC[C@@]4(c5ccc(OC)cc5N(C)[C@H]4[C@@](O)(C(=O)OC)[C@@H]1OC(=O)CCC[P+](c1ccc(F)cc1)(c1ccc(F)cc1)c1ccc(F)cc1)[C@@H]32` was 32.2%; that for `COc1cc(OC)c(/C=C/C(=O)c2nc3ccccc3n2Cc2ccc(F)cc2)c(OC)c1` was 74.8%; that for `COC(=O)C[C@](O)(CCCC(C)C)C(=O)O[C@H]1C(OC)=C[C@@]23CCCN2CCc2cc4c(cc2[C@@H]13)OCO4` was -7.84% (active).
Under `COC(=O)C[C@](O)(CCC(C)C)C(=O)O[C@@H]1C(OC)=C[C@]23CCCN2CCc2cc4c(cc2[C@H]13)OCO4` stands -27.5% (active).
Take `O=C(/C=C/c1ccccc1)c1nc2ccccc2n1Cc1ccc(F)cc1`: the growth is -87.4% (active).
The value for `CC1=C(CCC=NNC(N)=O)C2=C(C)C3(CC3)[C@@](C)(O)C(=O)C2=C1` was 1.04% (active); that for `CCOC(=O)C1=C(Nc2ccccc2)C(=O)OC12C(=O)Nc1ccccc12` (stereo not given) was 109%.
The value for `O=C(/C=C/c1ccc(F)cc1)c1nc2ccccc2n1Cc1ccc(Br)cc1` was -79.4% (active); that for `O=C(/C=C/c1ccc(Cl)cc1Cl)c1nc2ccccc2n1Cc1ccc(F)cc1` was 7.22% (active); that for `C#CCCCN(CCNc1ccnc2cc(Cl)ccc12)C(=O)CCC(=O)O[C@@H]1O[C@@H]2OC3(C)CC[C@H]4[C@H](C)CC[C@@H]([C@H]1C)[C@@]24OO3` was 19.4%.
In the case of `C[C@H]1[C@@H](Oc2ccc(-c3cn(-c4ccnc5cc(Cl)ccc45)nn3)cc2)O[C@@H]2OC3(C)CC[C@H]4[C@H](C)CC[C@@H]1[C@@]24OO3`, the growth is 15.8%.
Under `O=C(/C=C/c1ccccc1)c1nc2ccccc2n1Cc1ccc(Br)cc1` stands -88.1% (active); under `CC1=C(CCC=O)C2=C(C)C3(CC3)[C@@](C)(O)C(=O)C2=C1`, -63.9% (active).
With `CCC[Se]C(=O)c1ccc(C(=O)[Se]CCC)s1`, the growth is -56% (active).
`C[C@H]1[C@H](OC(=O)CCC(=O)N(CCCc2cn(-c3ccc(CN4CCOCC4)cc3)nn2)CCNc2ccnc3cc(Cl)ccc23)O[C@@H]2OC3(C)CC[C@H]4[C@H](C)CC[C@@H]1[C@@]24OO3`: the growth is -8.13% (active).
In the case of `O=C(NC([Se])=NC1CCCCC1)c1ccccc1`, the growth was 30.4%.
The value for `COc1ccc(/C=C/C(=O)c2nc3ccccc3n2Cc2ccc(Br)cc2)cc1` was 32%; that for `C=CC[Se]C(=O)c1cncc(C(=O)[Se]CC=C)c1` was -86.4% (active).
Under `O=C(/C=C/c1ccco1)c1nc2ccccc2n1Cc1ccc(Br)cc1` stands 8.16% (active).
`CC12OOC(C)(OO1)C2CCC(=O)NCCNc1ccnc2cc(Cl)ccc12` (stereo not given): the growth was 100%.

The values above are taken from PubChem BioAssay (NCI).
